# Source: PubChem BioAssay AID743135 (Broad Institute, 2013)
# Records with an inconclusive call do not appear. Active and inactive are the calls of the source.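 How the source made its calls: active means fitted drop in cell viability signal with half-maximal potency at most twice the top valid dose; inconclusive means flat fit with a 30 to 70% drop, or poor fit; inactive means opposite direction, flat within 30%, or potency beyond limit.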
# Assay: HEK293T viability reduction – cell-based, ATP luminescence, dry powder, Set3, 50 µM top, cytotoxicity control, dose response (AID 743135)
# Details: CellTiter-Glo ATP luminescence, 72 h; series mostly up to 50 µM; activity change, negative = cytotoxicity: at the top concentration
SMILES,"activity change, negative = cytotoxicity",outcome
Cc1c(C(=O)O)sc2nc(/C=C/c3cccc(=O)[nH]3)[nH]c(=O)c12,-5.21% (inactive),
Cc1c(C(=O)O)sc2nc(/C=C/c3cccnc3)[nH]c(=O)c12,-11% (inactive),
Cc1c(C(=O)O)sc2nc(/C=C/c3ccccc3)[nH]c(=O)c12,4.18% (inactive),
Cc1c(C(=O)O)sc2nc(/C=C/C=C/c3ccccc3)[nH]c(=O)c12,-4.1% (inactive),
Cc1c(C(=O)O)sc2nc(/C=C/c3ccc4cc[nH]c4c3)[nH]c(=O)c12,-15% (inactive),
Cc1c(C(=O)O)sc2nc(/C=C/c3cccc([N+](=O)[O-])c3)[nH]c(=O)c12,12.3% (inactive),
Cc1c(C(=O)O)sc2nc(/C=C/c3cccc(N4CCOCC4)n3)[nH]c(=O)c12,0.269% (inactive),
Cc1c(C(=O)O)sc2nc(/C=C/C3CC3)[nH]c(=O)c12,-0.319% (inactive),
Cc1c(C(=O)O)sc2nc(CCc3cccc(O)c3)[nH]c(=O)c12,0.17% (inactive),
Cc1c(C(=O)O)sc2nc(/C=C/c3ccc4ccccc4c3)[nH]c(=O)c12,7.22% (inactive),
Cc1c(C(=O)O)sc2nc(/C=C/c3ccccn3)[nH]c(=O)c12,-6.03% (inactive),
Cc1c(C(=O)O)sc2nc(/C=C/c3cccc(C(F)(F)F)c3)[nH]c(=O)c12,-4.4% (inactive),
Cc1c(C(=O)O)sc2nc(/C=C/c3cc4ccccc4cn3)[nH]c(=O)c12,19.6% (inactive),
Cc1c(C(=O)O)sc2nc(/C=C/c3ccc(N)nc3)[nH]c(=O)c12,-10.6% (inactive),
Cc1c(C(=O)O)sc2nc(/C=C/c3cnc4ccccc4c3)[nH]c(=O)c12,-23.6% (inactive),
Cc1c(C(=O)O)sc2nc(/C=C/c3cccnc3N)[nH]c(=O)c12,-17.4% [at 12 µM] (inactive),
Cc1c(C(=O)O)sc2nc(/C=C/c3cccc(N)c3)[nH]c(=O)c12,-3.83% (inactive),
Cc1c(C(=O)O)sc2nc(/C=C/c3cccc(N4CCNCC4)c3)[nH]c(=O)c12,-0.926% (inactive),
Cc1c(C(=O)O)sc2nc(/C=C/c3cccc(O)c3)[nH]c(=O)c12,,inactive
Cc1c(C(=O)O)sc2nc(/C=C/c3ccc4[nH]ccc4n3)[nH]c(=O)c12,-5.92% [at 12 µM] (inactive),
Cc1c(C(=O)O)sc2nc(/C=C/c3ccnc4ccccc34)[nH]c(=O)c12,0.42% (inactive),
Cc1c(C(=O)O)sc2nc(/C=C/c3cccc(C(=O)O)c3)[nH]c(=O)c12,-4.26% (inactive),
COc1cccc(/C=C/c2nc3sc(C(=O)O)c(C)c3c(=O)[nH]2)c1,2.64% (inactive),
Cc1c(C(=O)O)sc2nc(/C=C/c3cccc(F)c3)[nH]c(=O)c12,16.6% (inactive),
Cc1c(C(=O)O)sc2nc(/C=C/c3ccc4[nH]ccc4c3)[nH]c(=O)c12,-10.9% (inactive),
Cc1c(C(=O)O)sc2nc(/C=C/c3ccc(O)cn3)[nH]c(=O)c12,6.21% [at 1.2 µM] (inactive),
Cc1c(C(=O)O)sc2nc(/C=C/c3cccc(C(N)=O)c3)[nH]c(=O)c12,-7.3% (inactive),
Cc1c(C(=O)O)sc2nc(/C=C/c3cccc(OC(F)(F)F)c3)[nH]c(=O)c12,-12% (inactive),
Cc1c(C(=O)O)sc2nc(/C=C/c3ccccc3O)[nH]c(=O)c12,-17.6% (inactive),
